Reference: PubChem BioAssay (Tox21)
Unmarked numbers belong to inactive results. Results filed as inconclusive are left out. Where a call stands in place of a potency, no number is given. Activity calls are given as the source filed them. Unless noted, calls follow the shape of the dose curve; as a rule, active = well fitted curve in the direction sought with a large enough effect in the repeat runs; inconclusive = weak or mixed curves; inactive = no such curve, though single readings can be large; an effect the other way counts as inactive or inconclusive.

What was measured:
[1] = A CellTox Green Cytotoxicity Assay to monitor cytotoxicity in HepG2 cells - 0 hour (AID 1224882); also: nearly all actives have a fitted effect of over 35% in size; also: potency is read from the fitted curve at half-maximal effect
Outline: (§1)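 Continuous culture of HepG2 cells with a membrane-impermeant DNA dye; rising fluorescence marks dead cells. Compound exposure lasted up to 40 h at 37 C, with reads every 8 h from 0 h.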

[2] = A CellTox Green Cytotoxicity Assay to monitor cytotoxicity in HepG2 cells - 32 hour (AID 1224883); also: nearly all actives have a fitted effect of over 50% in size; also: potency is read from the fitted curve at half-maximal effect
Outline: as §1

[3] = A CellTox Green Cytotoxicity Assay to monitor cytotoxicity in HEK293 cells - 8 hour (AID 1224884); also: nearly all actives have a fitted effect of over 35% in size; also: potency is read from the fitted curve at half-maximal effect
Outline: (§2)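 Each value comes from one timepoint of a single continuous run in which HEK293 cells with CellTox Green were exposed to compound for up to 40 h at 37 C, dye fluorescence rising with cell death.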

[4] = qHTS RealTime-Glo MT Cell Viability Assay in HepG2 cells - 16 hour (AID 1224885); also: nearly all actives have a fitted effect of over 50% in size
Outline: (§3)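 HepG2 suspension premixed with RealTime-Glo reagents is plated at 600 cells per well and left 5 h at 37 C/5% CO2. Compounds in DMSO then go in, and bioluminescence reflecting viable cell number is recorded over 40 h.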

[5] = qHTS RealTime-Glo MT Cell Viability Assay in HEK293 cells - 24 hour (AID 1224886); also: top concentration of the series differs between compounds; nearly all actives have a fitted effect of over 50% in size
Outline: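 Reads taken at 0, 8, 16, 24, 32 and 40 h from the same wells. HEK293 cells (600/well) carried RealTime-Glo reagents from seeding, with compound added after a 5 h settle at 37 C.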

[6] = qHTS RealTime-Glo MT Cell Viability Assay in HepG2 cells - 0 hour (AID 1224889); also: nearly all actives have a fitted effect of over 50% in size
Outline: as §3

[7] = A CellTox Green Cytotoxicity Assay to monitor cytotoxicity in HepG2 cells - 8 hour (AID 1224890); also: nearly all actives have a fitted effect of over 45% in size; also: potency is read from the fitted curve at half-maximal effect
Outline: as §1

[8] = qHTS assay to identify small molecule antagonists of the estrogen receptor alpha (ER-alpha) signaling pathway using the BG1 cell line in the presence of 0.1 nM 17-beta-estradiol - cell viability counter screen (AID 1259241); also: nearly all actives have a fitted effect of over 40% in size
Outline: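 VM7Luc4E2 cells (endogenous full-length ER-alpha, 4xERE-luciferase), cultured 5 days in charcoal-stripped serum, exposed to compounds with 0.1 nM 17beta-estradiol (final) for 22 hr at 37C. Viability read in same wells as live-cell protease fluorescence after 30 min.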

[9] = qHTS assay to identify small molecule antagonists of the androgen receptor (AR) signaling pathway using the MDA cell line in the presence of 0.5 nM R1881 - cell viability counter screen (AID 1259242); also: nearly all actives have a fitted effect of over 45% in size
Outline: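 Fluorescence from CellTiter-Fluor, which reports protease activity of live cells, was read 30 min after reagent addition to MDA-kb2 cells that had been incubated 16 hr with compound and 0.5 nM R1881.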

[10] = target: Estrogen receptor (Homo sapiens) (UniProt P03372); test: qHTS assay to identify small molecule antagonists of the estrogen receptor alpha (ER-alpha) signaling pathway using the BG1 cell line in the presence of 0.1 nM 17-beta-estradiol (AID 1259244); also: nearly all actives have a fitted effect of over 50% in size
Estrogen receptor (Homo sapiens), sequence (P03372 whole entry, looked up): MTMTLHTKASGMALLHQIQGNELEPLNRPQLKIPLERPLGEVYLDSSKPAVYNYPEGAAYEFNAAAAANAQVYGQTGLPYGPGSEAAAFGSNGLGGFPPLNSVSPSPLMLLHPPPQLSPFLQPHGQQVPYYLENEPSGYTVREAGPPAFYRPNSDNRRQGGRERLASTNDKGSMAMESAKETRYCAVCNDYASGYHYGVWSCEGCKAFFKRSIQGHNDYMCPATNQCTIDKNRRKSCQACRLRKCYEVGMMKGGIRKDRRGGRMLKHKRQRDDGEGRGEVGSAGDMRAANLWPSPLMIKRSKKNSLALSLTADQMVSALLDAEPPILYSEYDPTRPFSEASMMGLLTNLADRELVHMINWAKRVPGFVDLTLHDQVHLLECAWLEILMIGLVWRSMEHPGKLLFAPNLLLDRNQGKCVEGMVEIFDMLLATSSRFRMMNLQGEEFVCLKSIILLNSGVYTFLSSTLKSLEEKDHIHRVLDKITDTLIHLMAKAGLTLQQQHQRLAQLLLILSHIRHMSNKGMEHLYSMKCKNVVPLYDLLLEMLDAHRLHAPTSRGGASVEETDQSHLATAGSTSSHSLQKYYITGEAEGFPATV
Outline: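 Quantitative high-throughput screen in VM7Luc4E2 cells: compound plus 0.1 nM E2 (final), 22 h, 37C, 5% CO2; ONE-Glo added, 30 min room temperature, luminescence measured.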

[11] = qHTS assay to identify small molecule HDAC inhibitors (AID 1259364); also: nearly all actives have a fitted effect of over 45% in size; also: potency is read from the fitted curve at half-maximal effect
Outline: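 Endogenous HDAC class I/II activity was measured in wild-type HCT-116 cells by HDAC-Glo luminescence after 2 h compound treatment.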

[12] = qHTS assay to identify small molecule HDAC inhibitors - cell viability counter screen (AID 1259365)
Outline: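 Wild-type HCT-116 cells, 1,500/well, cultured overnight, then compound-treated 2 h at 37 C. Viability measured as ATP luminescence with CellTiter-Glo after 30 min at room temperature.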

[13] = qHTS assay to identify small molecule agonists of the sonic hedgehog signaling (Shh) pathway - cell viability counter screen (AID 1259366); also: nearly all actives have a fitted effect of over 50% in size
Outline: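 NIH/3T3-derived Gli1-Luc reporter cells, 2,000 per well, received compound after 4 h and were treated about 23 h at 37C. Viability measured in the same wells by CellTiter-Fluor fluorescence after 1 h.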

[14] = qHTS assay to identify small molecule antagonists of the sonic hedgehog signaling (Shh) pathway - cell viability counter screen (AID 1259367); also: nearly all actives have a fitted effect of over 55% in size
Outline: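 Using CellTiter-Fluor, viability of Gli1-Luc reporter 3T3 cells is read by fluorescence in the wells used for the Shh luciferase assay. Treatment lasts 23 hr with conditioned medium, then reagent 1 hr at 37C.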

[15] = qHTS assay to identify small molecule agonists of the sonic hedgehog signaling (Shh) pathway (AID 1259368; calls by dose curve;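 also: NIH/3T3-derived 3T3Gli1-Luc cells carrying a stable Gli1-driven firefly luciferase reporter; series mostly up to about 92 µM; nearly all actives have a fitted effect of over 15% in size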)
Outline: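 Luminescent signal was taken as a measure of Gli1-controlled luciferase expression in stably transfected NIH/3T3-derived cells that had been treated for 24 hr with compounds delivered in DMSO.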

[16] = qHTS assay to identify small molecule antagonists of the sonic hedgehog signaling (Shh) pathway (AID 1259369; calls by dose curve; also: nearly all actives have a fitted effect of over 45% in size; also: potency is read from the fitted curve at half-maximal effect)
Outline: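 Screening used 3T3Gli1-Luc cells at 2,000 per well, compounds delivered in DMSO, and conditioned medium as agonist stimulus; plates incubated 24hr at 37 C and 5% CO2 before a 30min luciferase step.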

[17] = A CellTox Green Cytotoxicity Assay to monitor cytotoxicity in HEK293 cells - 16 hour (AID 1224888); also: nearly all actives have a fitted effect of over 35% in size; also: potency is read from the fitted curve at half-maximal effect
Outline: as §2

[18] = target: Androgen receptor (Homo sapiens) (UniProt P10275); test: qHTS assay to identify small molecule antagonists of the androgen receptor (AR) signaling pathway using the MDA cell line in the presence of 0.5 nM R1881 (AID 1259243); also: nearly all actives have a fitted effect of over 50% in size; also: potency is read from the fitted curve at half-maximal effect
Androgen receptor (Homo sapiens), sequence (P10275 whole entry, looked up): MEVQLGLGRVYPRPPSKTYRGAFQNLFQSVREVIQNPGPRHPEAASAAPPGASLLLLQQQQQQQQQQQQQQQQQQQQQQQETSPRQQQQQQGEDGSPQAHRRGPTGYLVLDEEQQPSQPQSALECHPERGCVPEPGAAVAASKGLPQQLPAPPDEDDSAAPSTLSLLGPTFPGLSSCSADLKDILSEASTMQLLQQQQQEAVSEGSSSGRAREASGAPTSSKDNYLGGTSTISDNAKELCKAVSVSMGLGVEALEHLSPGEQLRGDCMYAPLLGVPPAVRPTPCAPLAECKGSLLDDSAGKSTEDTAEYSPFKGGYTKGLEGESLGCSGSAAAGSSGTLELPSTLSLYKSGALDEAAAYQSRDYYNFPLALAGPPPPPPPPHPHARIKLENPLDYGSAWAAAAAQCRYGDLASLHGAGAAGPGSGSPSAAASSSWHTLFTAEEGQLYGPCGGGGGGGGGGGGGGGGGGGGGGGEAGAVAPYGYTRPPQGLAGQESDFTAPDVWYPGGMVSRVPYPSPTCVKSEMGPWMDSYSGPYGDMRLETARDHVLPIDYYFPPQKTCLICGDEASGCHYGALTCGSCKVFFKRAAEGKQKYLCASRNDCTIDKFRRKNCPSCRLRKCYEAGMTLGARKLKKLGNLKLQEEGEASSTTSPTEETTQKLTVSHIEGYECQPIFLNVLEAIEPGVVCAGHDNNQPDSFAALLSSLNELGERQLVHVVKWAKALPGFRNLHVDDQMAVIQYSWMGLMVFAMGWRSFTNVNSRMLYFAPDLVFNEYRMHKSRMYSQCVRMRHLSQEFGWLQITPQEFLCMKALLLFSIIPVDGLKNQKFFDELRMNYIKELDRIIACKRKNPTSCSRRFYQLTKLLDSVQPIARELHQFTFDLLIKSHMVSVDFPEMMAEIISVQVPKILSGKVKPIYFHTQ
Outline: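 Inhibition of R1881 (0.5 nM final) induced reporter signal was measured in human MDA-kb2 cells; note the MMTV promoter also responds to GR. Exposure lasted 16 hr at 37C.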

[19] = qHTS assay to identify small molecule phospholipidosis (PLD) inducers (AID 1259344; active = well fitted curve in the direction sought with a large enough effect; an effect the other way counts as inactive or inconclusive)
Outline: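 Fluorescent phospholipid staining (LipidTOX Red) measured by automated microscopy in fixed HepG2 cells after 24 h treatment; nuclei counterstained with Hoechst 33342; amiodarone as reference inducer.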

[20] = qHTS RealTime-Glo MT Cell Viability Assay in HEK293 cells - 8 hour (AID 1224887); also: nearly all actives have a fitted effect of over 50% in size; also: potency is read from the fitted curve at half-maximal effect
Outline: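 qHTS format; HEK293 cells with NanoLuc/prosubstrate reagent, 37 C/5% CO2 for 5 h pre-dosing; compounds 23 nL in DMSO; luminescence at each time point reflects viable cells.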

SMILES	Potency [1]	Potency [2]	Potency [3]	outcome [4]	Potency [5]	Potency [6]	Potency [7]	Potency [8]	outcome [9]	Potency [10]	Potency [11]	outcome [12]	Potency [13]	Potency [14]	Potency [15]	Potency [16]	Potency [17]	Potency [18]	outcome [19]	Potency [20]
FC(F)(F)C(Cl)(Cl)Cl	inactive	inactive	inactive	inactive	inactive	inactive	inactive	inactive	inactive	inactive	inactive	inactive	inactive	inactive	inactive	inactive				
OCC(CBr)(CBr)CBr	inactive	inactive	inactive	inactive	inactive	inactive	inactive	inactive	inactive	inactive		inactive	inactive	inactive	inactive					
CCCC(CCC)(C(=O)OCC)C(=O)OCC	inactive	inactive	inactive	inactive	inactive	inactive	inactive	inactive	inactive		inactive	inactive	inactive	inactive	inactive	inactive	inactive	inactive		
Cc1ccsc1C(=CCCN1CCC[C@@H](C(=O)O)C1)c1sccc1C	inactive	inactive	inactive	inactive	inactive	inactive	inactive	inactive	inactive	inactive	inactive	inactive	inactive	inactive	inactive	inactive	inactive	inactive	inactive	
CC(C)(C)c1ccc(OC(=O)c2ccccc2O)cc1	inactive	inactive	inactive	inactive		inactive	inactive	inactive	inactive	inactive	27.3 µM (active)	inactive	inactive	inactive		inactive	inactive			inactive
Cc1cc2nc(N)sc2cc1C	inactive	inactive	inactive	inactive		inactive	inactive	inactive	inactive		0.276 µM (active)	inactive	inactive	inactive	inactive	inactive	inactive	inactive		inactive
CC(CNC1CCCCC1)OC(=O)c1ccccc1 (stereo not given)	inactive	inactive	inactive	inactive		inactive	inactive	inactive	inactive	inactive	inactive	inactive	inactive	inactive		inactive	inactive		inactive	inactive
CCN1CC(CCN2CCOCC2)C(c2ccccc2)(c2ccccc2)C1=O (stereo not given)	inactive	inactive	inactive	inactive	inactive	inactive	inactive	inactive	inactive		inactive	inactive			inactive		inactive		inactive	
CCN(CCCc1ccccc1)CCCc1ccccc1	inactive	inactive	inactive	inactive		inactive	inactive	inactive	inactive	inactive	inactive	inactive	inactive	inactive	inactive	inactive	inactive		inactive	inactive
Nc1cccc(S(=O)(=O)O)c1	inactive	inactive	inactive	inactive		inactive	inactive	inactive	inactive	inactive	inactive	inactive	inactive	inactive	inactive	inactive	inactive	inactive		inactive
COc1ccc(Nc2ccc(OC)cc2)cc1	inactive	inactive	inactive	inactive		inactive	inactive	inactive	inactive	inactive	27.8 µM (active)	inactive	inactive	inactive	inactive	inactive	inactive			14.1 µM (active)
COC(=O)c1ccc(OC)cc1	inactive	inactive	inactive	inactive	inactive	inactive	inactive	inactive	inactive		inactive	inactive	inactive	inactive	inactive	inactive	inactive			
Cc1cn([C@@H]2O[C@H](CO)[C@@H](O)[C@@H]2F)c(=O)[nH]c1=O	inactive	inactive	inactive	inactive	inactive	inactive	inactive	inactive	inactive		inactive	inactive	inactive	inactive	inactive	inactive	inactive			
O=C1CCN(c2ccccc2)N1	inactive	inactive	inactive	inactive	inactive	inactive	inactive	inactive	inactive		inactive	inactive	inactive	inactive	inactive	inactive				inactive
N#CSCC(=O)O	inactive	inactive	inactive	inactive		inactive	inactive	inactive	inactive	inactive	inactive	inactive	inactive	inactive	inactive	inactive	inactive	inactive		inactive
Cc1ccc(C=O)s1	43.6 µM (active)	38.9 µM (active)	43.6 µM (active)	inactive	inactive	inactive	38.9 µM (active)	inactive	inactive		inactive	inactive	inactive	inactive		48.6 µM (active)	38.9 µM (active)			
CCCCC1CCC(=O)O1 (stereo not given)	inactive	inactive	inactive	inactive	inactive	inactive	inactive	inactive	inactive	inactive	inactive	inactive	inactive	inactive	inactive	inactive	inactive			
Cn1cnc2c(F)c(Nc3ccc(Br)cc3Cl)c(C(=O)NOCCO)cc21	inactive	0.0379 µM (active)	inactive	inactive	inactive	inactive	inactive	inactive	inactive		inactive	inactive		inactive	inactive	inactive	inactive	5.96 µM (active)	inactive	
O=C(O)[C@@H](O)[C@H](O)[C@H](O)[C@@H](O)C(=O)O	inactive	inactive	inactive	inactive		inactive	inactive	inactive	inactive		inactive	inactive	inactive	inactive	inactive	inactive	inactive		inactive	inactive
